In the library only some 5.2% were active in any assay of this set; here they are far more common.
NadD inh = inhibitors of Staphylococcus aureus NadD; purified NadD enzyme, colorimetric absorbance read-out; hit rate 0.78% among 360,000; AID 602399; inhibition, % at 20 µM; in the data active means inhibition above about 26%
NR3A LBD binder = modulators (binders) of human NR3A ligand-binding domain. hit rate 2.5% among 340,000. Tm shift relative to glycine control, % at 25 µM. AID 1259313. NR3A LBD differential scanning fluorimetry, Tm shift; 0% = protein alone, 100% = glycine-bound protein;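 active means melting temperature shift of at least 10% of the positive control shift, at one fixed dose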
SKN-1 block = blocks SKN-1 activity in C. elegans; C. elegans VP596 Pgst-4::GFP/RFP ratio, acrylamide-induced, 24 h; inhibition, % at 21.8 µM; hit rate 0.49% among 360,000;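 active means interference check ratio from 0.5 to 1.5 plus GFP to RFP signal ratio inhibition reaching or exceeding a fixed threshold, cut at about 30% in these data, passing the limit was not always enough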
esBAF inh = inhibitors of esBAF chromatin remodeling in mouse ES cells; Bmi1-luciferase knock-in reporter, 24 h; 100% = twice the neutral-well signal; reporter increase, % at 12.5 µM; hit rate 2% among 350,000; in the data active means activation above about 40%;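 further: a rise in the Bmi1 reporter signal indicates esBAF inhibition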
SMARCA2 activ = activators of SMARCA2 function; MG213 cells, MMTV-luciferase reporter, dexamethasone, overnight; hit rate 1% among 370,000; AID 652017; activation, % at 9.1 µM; in the data active means activation above about 7.8%
Vif inh = inhibitors of HIV Vif; hit rate 0.35% among 340,000; HEK293T cells, Vif self-association by quenched fluorescence, imaging, 24 h; inhibition, % at 7.49 µM; in the data active means inhibition above about 50%, passing the limit was not always enough
Numbers stand for hits; – = inactive; · = not tested or not shown.

SMILES | NadD inh | NR3A LBD binder | SKN-1 block | esBAF inh | SMARCA2 activ | Vif inh
Cn1c(O)c(C2=c3ccccc3=NC2=O)[nH]c1=S | – | – | – | · | – | –
O=C(Nc1ccccc1)Nc1cc(OCC(F)(F)F)cc(OCC(F)(F)F)c1 | – | 40.7 | – | · | – | –
Clc1ccccc1N=Nc1ccccn1 | – | 13 | – | · | – | –
NC(N)=NC(=O)c1nc(Cl)c(N2CCCCCC2)nc1N | – | – | – | 59 | – | –
O=C(NN/C(=N/S(=O)(=O)c1ccc(Cl)cc1)c1ccccc1)c1ccc(O)cc1 | – | 37 | – | · | – | –
CC(O)(c1ccccc1)c1nc(-c2cc3ccccc3o2)cs1 (centres undefined) | – | · | – | 49.3 | – | –
O=[N+]([O-])c1ccc(COc2ccc(CN3CCOCC3)cc2)cc1 | – | – | – | – | – | ·
Cc1noc(C)c1NC(=O)Nc1ccc2c(c1)C(=O)N([C@H](C)CO)C[C@@H](C)[C@@H](CN(C)Cc1ccccc1)OCCCC[C@H](C)O2 | · | · | · | – | · | ·
O=C(COC(=O)c1cccs1)c1ccccc1 | – | – | – | – | – | –
CO[C@H]1CN(C)C(=O)c2cc(NC(=O)C3CC3)ccc2OC[C@H](C)N(C(C)=O)C[C@H]1C | · | · | · | – | · | ·
Cc1ccc(NCc2cccnc2)cc1 | – | – | – | – | – | –
Cc1onc(-c2c(F)cccc2Cl)c1C(O)c1ccc(F)cc1 (centres undefined) | – | 11.0 | – | · | – | –
CC(=O)Nc1ccc2nc(C3CC3)n(Cc3ccc(Cl)cc3)c(=O)c2c1 | – | – | – | 75 | – | –
Cc1cccc(C)c1NC(=O)CNC(=O)c1cn(-c2ccccc2)nc1-c1ccccc1 | – | – | – | – | – | ·
CO[C@H]1CN(C)C(=O)c2cc(NC(=O)Nc3cccc(F)c3)ccc2OC[C@@H](C)NC[C@@H]1C | · | · | · | – | · | ·
O=C(NC(=S)NCCc1ccccn1)c1ccco1 | – | 244 | – | – | – | –
COc1ccc(C(=O)OCc2cc(=O)n3c(C)csc3n2)cc1F | – | – | – | 73 | – | –
CCOC(=O)c1c(S(=O)(=O)Nc2ccc(C)cn2)c(C)n(C)c1C | – | – | – | – | 7.9 | –
O=C(Nc1cc(F)ccc1F)N[C@H]1C=C[C@H](CC(=O)N2CCc3ccccc3C2)O[C@@H]1CO | · | · | · | – | · | ·
Cc1ccc(COC(=O)CN2C(=O)NC3(CCCCC3C)C2=O)cc1 (centres undefined) | – | 11 | – | · | – | –
N#Cc1c(NCCN)nc(NCc2ccccc2)c2c1CCN(Cc1ccccc1)C2 | 30 | – | – | · | · | –
C[C@@H]1CN([C@@H](C)CO)C(=O)c2cc(NC(=O)CCCN(C)C)ccc2O[C@@H]1CN(C)Cc1ccc(C(=O)O)cc1 | · | · | · | – | · | ·
C[C@H](CO)N1C[C@H](C)[C@@H](CN(C)C(=O)CCCN(C)C)OCCCC[C@H](C)Oc2ccc(NS(C)(=O)=O)cc2C1=O | · | · | · | – | · | ·
C=C(C)COc1ccc(-c2[nH]ncc2Oc2ccccc2OCC)c(O)c1 | – | 11 | – | – | – | –
COCC(=O)Nc1ccc2c(c1)C(=O)N(C)C[C@@H](OC)[C@H](C)CN(C(=O)NC(C)C)[C@@H](C)CO2 | · | · | · | – | · | ·
SMILES | NadD inh | NR3A LBD binder | SKN-1 block | esBAF inh | SMARCA2 activ | Vif inh
CC1C=CC(C)C(C(=O)c2ccccc2)C1C(=O)c1ccccc1 (centres undefined) | – | · | – | – | – | –
CN(C(=O)c1ccc(NC(=O)Cc2cccc(NC(=O)C3CCCN(C(=O)CCc4ccccc4)C3)c2)cc1)C1CCCC1 (centres undefined) | – | 22.4 | – | – | – | –
CN(C)C(=O)C[C@@H]1C[C@H]2c3cc(NC(=O)Nc4ccccc4F)ccc3O[C@H]2[C@H](CO)O1 | · | · | · | – | · | ·
C(=N\Nc1nc(-c2ccccc2)cs1)/c1cccs1 | – | – | – | · | – | –
CO[C@H]1CN(C)C(=O)c2cc(NC(=O)Nc3ccccc3)ccc2OC[C@H](C)N(C(=O)CC2CC2)C[C@@H]1C | · | · | · | 48 | · | ·
Nc1c(C=C2C=CC(=O)C=C2)c(=O)nc2snc(SCc3ccccc3)n12 | – | 18.1 | – | – | – | ·
OCc1cn(-c2ccccc2)nc1-c1ccco1 | – | – | – | 42.0 | – | –
COc1ccccc1NCC(=O)N/N=C/c1c(O)ccc2ccccc12 | – | 16 | – | – | – | –
COC(=O)c1ccc(NC(=O)Cn2nnc3ccccc32)cc1 | – | – | – | 71.1 | – | –
Cc1cc(Nc2ccccc2)nc(-c2ccccc2O)n1 | – | 11 | – | – | – | –
CCN(CC)c1ccc(C=NNc2ccc([N+](=O)[O-])cn2)cc1 | – | – | – | · | – | –
O=C([C@H]1[C@H](CO)[C@H]2Cn3c(ccc(C4=CCCC4)c3=O)[C@H]2N1Cc1nccs1)N1CCOCC1 | · | · | · | – | · | ·
COc1ccc(C(c2sc3nc(C)nn3c2O)N2CCC(C(N)=O)CC2)cc1OC (centres undefined) | – | – | – | – | – | ·
COc1ccc(NC(=O)N(C)C[C@@H]2Oc3ccc(NS(=O)(=O)c4ccc(F)cc4)cc3C(=O)N([C@@H](C)CO)C[C@H]2C)cc1 | · | · | · | – | · | ·
CCC(=O)Nc1ccc(/C(C)=N/NC(=O)c2c(-c3ccccc3Cl)noc2C)cc1 | – | 11 | – | · | – | –
C[C@H](CO)N1C[C@H](C)[C@H](CN(C)C(=O)CN(C)C)Oc2cc(C3=CCCC3)ccc2S1(=O)=O | · | · | · | – | · | ·
CCOC(=O)c1sc(NC(=O)Nc2ccc(Cl)cc2)cc1C | – | 27 | – | · | – | –
Cc1ccc(C(=O)NCc2ccc3c(c2)CCO3)cc1C | – | – | – | · | – | –
O=C(OCc1ccccn1)c1ccc(COc2ccc3ccccc3c2)o1 | – | – | – | 53 | – | –
COc1ccc(CCNS(=O)(=O)c2cccc(S(=O)(=O)N3CCCC3)c2)cc1OC | – | 14 | – | – | – | –
COCC(=O)N(C)C[C@@H]1Oc2ncc(C3=CCCCC3)cc2C(=O)N([C@H](C)CO)C[C@H]1C | · | · | · | – | · | ·
Cc1c(-n2c(CN3C(=O)c4ccccc4C3=O)nc3ccccc3c2=O)c(=O)n(-c2ccccc2)n1C | – | – | 40 | – | – | –
CC(C)NC(=O)N[C@H]1CC[C@@H](CC(=O)NCCN2CCCC2)O[C@H]1CO | · | · | · | – | · | ·
CC(C)N(Cc1ccc(F)cc1)C(=O)c1cc2ccccc2oc1=O | – | · | – | 47 | – | –
C[C@@H](CSc1ccc(Br)cc1)CN1CC[C@H](C(C)(C)C)CCC1=O | – | 10.3 | – | – | – | –
SMILES | NadD inh | NR3A LBD binder | SKN-1 block | esBAF inh | SMARCA2 activ | Vif inh
O=C(C[C@@H]1C=C[C@@H](NC(=O)c2ccncc2)[C@H](CO)O1)NCCc1ccncc1 | · | · | · | – | · | ·
CCCCCCc1cc2cc(C(=O)Nc3ccccc3)c(=O)oc2cc1O | – | 17.5 | – | · | – | –
O=C(C[C@@H]1C=C[C@@H](NC(=O)c2ccncc2)[C@@H](CO)O1)NCCc1ccncc1 | · | · | · | – | · | ·
O=C(NCc1n[nH]c(=S)n1-c1ccc(F)cc1)c1ccc(S(=O)(=O)N2CCOCC2)cc1 | – | – | 38 | · | – | –
Nc1c(C(=O)Nc2ccccc2)sc2nc(-c3cccnc3)ccc12 | · | · | · | · | – | ·
CCN1C(=O)C(CC(=O)Nc2ccc(F)cc2)N(Cc2ccc3c(c2)OCO3)C1=S (centres undefined) | – | 28.1 | – | – | – | –
CNc1cc(CSc2ccc(Cl)cc2)nc(C)n1 | – | – | – | 51.6 | – | –

High-throughput results: PubChem, several laboratories
